Our source for the growth values is PubChem BioAssay (NCI).

Holding throughout (assay): NCI-60 one-dose screen, 48 h (100 = growth as untreated, 0 = no growth, -100 = all killed)
What all share (conditions): 10 µM unless noted

For assay [1], the system named is SK-MEL-2 melanoma.
The subject of assay [2] is EKVX NSCLC.
In assay [3] the test system is SN12C renal.
Assay [4] relates to UO-31 renal.
The test system of assay [5] is TK-10 renal.
Assay [6] relates to ACHN renal.
Assay [7] relates to CAKI-1 renal.
Assay [8] has as its system A498 renal.
Assay [9] concerns CCRF-CEM leukemia.
The subject of assay [10] is MOLT-4 leukemia.
Assay [11] concerns SR leukemia.
Assay [12] deals with RPMI-8226 leukemia.
In assay [13] the test system is OVCAR-8 ovarian.
The subject of assay [14] is OVCAR-5 ovarian.
Assay [15] relates to OVCAR-4 ovarian.
Assay [16] has as its system SK-OV-3 ovarian.
For assay [17], the system named is IGROV1 ovarian.
For assay [18], the system named is OVCAR-3 ovarian.
Assay [19] deals with HS 578T breast.
Assay [20] concerns NCI/ADR-RES ovarian.

This is part of a sample that, as a whole, favours compounds with a hit. Of some 83,000 tested, about 20% had one in any assay.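 Results are percent growth after 48 hours of single-concentration exposure. 100 means growth as in untreated cells, lower positive values show inhibition; negative values down to -100 show cell death.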 Unmarked numbers belong to inactive results. Calls of active or inactive are those of the source. How the source made its calls: active means growth percent below 10; inactive means the rest.

For `CC[C@]1(O)C[C@@H]2CN(CCc3c([nH]c4ccccc34)[C@@](C(=O)OC)(c3cc4c(cc3OC)N(C)[C@H]3[C@@](O)(C(N)=O)[C@H](O)[C@]5(CC)[C@@H]6C[C@@H]6CN6CC[C@]43[C@@H]65)C2)C1`, the growth in assay [1] is 22.4%; in assay [2] it was 41.1%; in assay [3], 27.6%; in assay [4], 50%; in assay [5] it was 53.5%; in assay [6] it was 33%. Besides, the growth was 32.8% in assay [7]; -7.44% (active) in assay [8]; 17.7% in assay [9]; 17.1% in [10]; 12.1% in [11]; 13.8% in [12]. Moreover, the growth was 15.9% in assay [13]; 52.2% in [14]; 52% in assay [15]; 14.8% in assay [16]; 36.5% in [17]; 6.81% (active) in assay [18]. Also, the growth is 30.2% in [19] and 9.52% (active) in [20].

On to `COc1ccc(C2CC(c3ccc(Cl)cc3)=NN2/C=C2\SC(=S)N(NC(=O)Cc3ccccc3Nc3c(Cl)cccc3Cl)C2=O)cc1` (stereo not given), for which the growth in assay [1] was 80.5%; in assay [2], 62.2%; in assay [3], 48.5%; in assay [4], -30.2% (active); in assay [5], 52.9%; in [6] it was -34.3% (active). Also, the growth in assay [7] is 62.8%; in assay [8], 72%; in [9] it was 38.3%; in [10], 13.5%; in [11], 16.8%; in assay [12], 71.9%. The growth is 23.3% in assay [13]; 86.3% in [14]; 74.7% in assay [15]; 77.9% in assay [16]; 38.9% in [17]; 84.4% in assay [18]. For the same molecule, the figures for the growth in [19] and in assay [20] were 75.6% and 82%, respectively.

With `COC(=O)c1ccc(NC(=O)c2ccc(-c3cccc([N+](=O)[O-])c3)o2)cc1`, the growth is 98.4% in assay [1]; 79% in assay [2]; 97.3% in [3]; 72.9% in assay [4]; 111% in [5]; 94.6% in assay [6]. Also, the growth in assay [7] is 88%; in assay [8] it was 105%; in [9], 107%; in assay [10], 103%; in assay [11], 114%; in [12], 102%. Besides, the growth in assay [13] is 103%; in [14], 109%; in assay [15] it was 92.7%; in assay [16], 98.1%; in assay [17], 91.6%; in assay [18] it was 101%. The growth in assay [19] was 92.2%; in [20], 99%.

For `O=C(O)c1c(=O)cccc2ssc12`, the growth in assay [1] is 11.6%; in assay [2], 11%; in [3], 14.3%; in [4] it was 21.7%; in assay [5], 4.78% (active); in [6], 3.95% (active). The growth is 68.5% in assay [7]; -76.8% (active) in [8]; 4.61% (active) in [9]; -23.3% (active) in assay [10]; -9.58% (active) in assay [11]; 4.35% (active) in assay [12]. Also, the growth in [13] was 24.1%; in assay [14], -52.8% (active); in [15], -37.1% (active); in assay [16] it was 39.1%; in assay [17], 76.1%; in assay [18], -34.3% (active). The growth in [19] was 22.4%; in [20] it was 29.2%.

For the molecule `O=C1c2cc3c(cc2-c2c1c1ccc(F)cc1c(=O)n2C[C@H](O)[C@@H](O)[C@H](O)CO)OCO3`, the growth in [1] was -27.2% (active); in [2], 13%; in assay [3], 4.69% (active); in assay [4], -21.3% (active); in assay [5] it was -0.938% (active); in assay [6], -42.9% (active). For the same molecule, the growth in [7] was -7.09% (active); in assay [8], -78.8% (active); in [9], 5.88% (active); in [10], -6.28% (active); in assay [11] it was 0.151% (active); in assay [12], -0.286% (active). Besides, the growth in [13] was 0.0181% (active); in assay [14], -29.8% (active); in assay [15] it was 15.4%; in assay [16], -20.8% (active); in assay [17], 17.7%; in assay [18] it was -20.3% (active). The growth in assay [19] is 0.229% (active); in [20], 4.78% (active).

Consider `CC1=C/C(=C(\c2ccc(N(C)C)cc2)c2ccc([N+](C)(C)C)cc2)C=CC1=[N+](C)C`, for which the growth in assay [1] was 110%; in assay [2] it was 54.8%; in assay [3], 50.9%; in [4] it was 96.1%; in assay [5] it was 90%; in assay [6] it was 78.1%. Besides, the growth was 99.2% in assay [7]; 81.9% in [8]; 85.8% in assay [9]; 106% in assay [10]; 60.8% in assay [11]; 2.54% (active) in [12]. In addition, the growth was 36.2% in assay [13]; 115% in assay [14]; 89.3% in [15]; 94% in [16]; 94.4% in assay [17]; 86.6% in [18]. Also, the results for the growth in [19] and in assay [20] were 55% and 100%, respectively.

With `C#CCOc1ccc2ncnc(N3CCN(C(=O)CCl)CC3)c2c1`, the growth in assay [1] was 87.6% [8.25 µM]; in assay [2] it was 96.7% [8.25 µM]; in [3], 40.7% [8.25 µM]; in assay [4], 75.5% [8.25 µM]; in assay [5], 99.1% [8.25 µM]; in [6], -54.7% [8.25 µM] (active). Also, the growth in assay [7] was 109% [8.25 µM]; in assay [8] it was 110% [8.25 µM]; in assay [9], 10.7% [8.25 µM]; in assay [10], 67.1% [8.25 µM]; in [11], 33.4% [8.25 µM]; in assay [12], 92.9% [8.25 µM]. Also, the growth in assay [13] was 72.2% [8.25 µM]; in assay [14] it was 93.3% [8.25 µM]; in [15], 63.8% [8.25 µM]; in assay [16], 68.6% [8.25 µM]; in [17] it was -30.9% [8.25 µM] (active); in assay [18] it was 78.7% [8.25 µM]. Besides, the growth is 94.6% [8.25 µM] in assay [19] and 98.5% [8.25 µM] in assay [20].
